The values below come from PubChem BioAssay (NCI).

The panel holds about 83,000 compounds, 20% with a hit somewhere; the sample as a whole holds those more often.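 Cells were grown in 96-well plates and exposed to the test compound at a single concentration for 48 hours; results are reported as percent growth, with values below 10 considered active.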 Unmarked numbers belong to inactive results. Calls of active or inactive are those of the source.

The first assay concerns K-562 leukemia. The assay is described as follows: NCI-60 one-dose screen, 48 h (100 = growth as untreated, 0 = no growth, -100 = all killed). The following applies: 10 µM unless noted.
In the case of `CNC(=O)c1cc(Oc2ccc3nc(NC(=O)Nc4ccc(CN5CCOCC5)c(C(F)(F)F)c4)sc3c2)ccn1`, the growth is 5.93% (active). For `Cc1cc(N/N=C/c2nc(-c3ccc(Cl)cc3)oc2C)c2cc(Br)ccc2n1`, the growth was 0% (active). For `COc1cc(-c2cc(-c3nc4ccc(Cl)cc4[nH]3)[nH]n2)cc(OC)c1OC`, the growth was 43.2%.

`COc1ccc(-c2cc(-c3cccnc3)nc3sc4c(=O)n(-c5ccc(C)cc5)cnc4c23)cc1OC`: the growth is 111%. For `CN(C)c1ccc(/C=C\C2=[N+](C)c3ccccc3C2(C)C)cc1`, the growth is 90.8%. In the case of `COc1ccc(C/C(C)=C(\c2ccc(Cl)cc2)c2ccc(OCCN3CCCCCC3)cc2)cc1`, the growth is 20.7%. On the same count and under the same terms, the figure for `O=C1C=CC(=O)N1c1ccc(Cc2ccc(N3C(=O)C=CC3=O)cc2)cc1` is 66.4%.

Regarding `CN1CCN(Cc2ccc(NC(=O)c3[nH]ncc3Nc3ncnc4[nH]ccc34)cc2)CC1`, the growth was 5.62% (active). Consider `O=C(Nc1ccc(Oc2ccc(F)cc2)c(Cl)c1)c1cccnc1`, for which the growth was 50.9%.

On to `OC(c1cccc(C(F)(F)F)c1)c1cnccc1NC1CCCCCC1` (configuration not stated), for which the growth is 3.23% (active). Same read-out and setting: the figure for `NS(=O)(=O)c1ccc(Nc2nc3n[nH]c(Nc4ccccc4)c3c(=O)[nH]2)cc1` is 96%. With `O=C1/C(=C/c2ccccc2)CN(CCC(=O)N2C/C(=C\c3ccccc3)C(=O)/C(=C/c3ccccc3)C2)C/C1=C\c1ccccc1`, the growth is 11.6%. Consider `CN1CCN(Cc2ccc(NC(=O)c3[nH]ncc3Nc3ncnc4c3CCC4)cc2)CC1`, for which the growth is 6.23% (active). Turning to `O=C1C(=O)N(CCCCn2cc(CO)nn2)c2ccccc21`, the growth is 98.4%.

For `Cc1cc(Nc2nc(N3CCN(C)CC3)nc3ccccc23)n[nH]1`, the growth is 57%. Same read-out and setting: the figure for `CC(=O)C1=C(O)C=C2Oc3c(C(=O)/C=C/c4cc(Cl)cc(Cl)c4)c(O)c(C)c(O)c3[C@]2(C)C1=O` is -16.2% (active); for `O=C(Nc1ccc(CN2CCOCC2)cc1)c1[nH]ncc1Nc1ncnc2sccc12` it is 4.04% (active); for `COc1cc(-c2c3sc(=O)[nH]c3nc3c2c(=O)[nH]n3C(C)C)cc2c1OCO2` it is 97.6%. In the case of `O=C1/C(=C/c2ccc(Cl)c(Cl)c2)CN(C(=O)CCN2CCC(=NO)CC2)C/C1=C\c1ccc(Cl)c(Cl)c1`, the growth is -27% (active). Turning to `CCN(CC)CCCC(C)Nc1ccnc2c(OC)cccc12` (configuration not stated), the growth is 121%. As to `O=C([C@@H](COCc1ccccc1)N1C(=O)[C@@H](N2C(=O)OC[C@@H]2c2ccccc2)[C@H]1/C=C/c1ccccc1)N1CCC(CCN2CCCCC2)CC1`, the growth was 55.8%. Turning to `OCCNCCNc1c2ccccc2nc2ccccc12`, the growth was 69.8%.

`CC[C@H](Nc1ncnc(N)c1C(N)=O)c1nc2cccc(NCc3ccc(C(=O)NO)cc3)c2c(=O)n1-c1ccccc1`: the growth is 55.6%.

For `CCCCCCCCCc1cc(CN2CCCCC2)c(O)c(CN2CCCCC2)c1`, the growth is 31.8%. Take `CN1CCN(Cc2ccc(NC(=O)c3cncc(C#Cc4cnc(N)c5cccnc45)c3)cc2C(F)(F)F)CC1`: the growth is 1.39% (active). Consider `C=C1CC2(OC1=O)C(=O)N(CCCCCCCCCCCCN1C(=O)C3(CC(=C)C(=O)O3)c3ccccc31)c1ccccc12` (configuration not stated), for which the growth was 6.7% (active). As to `Cn1c2ccccc2c2c3c(c4c5ccccc5[nH]c4c21)C(=O)N(N)C3=O`, the growth was 49.7%.

Consider `Cn1c2ccccc2c2c3c(c4c5ccccc5n(CCCCCC#N)c4c21)C(=O)N(O)C3=O`, for which the growth was 16.2%. For `COC(/C=C/c1ccc([N+](=O)[O-])cc1)OC`, the growth is 105%. Turning to `C=CC[N+]1(CC)CCN=C1CCCCCCCCCCCCCCCCC` (configuration not stated), the growth is -66.9% (active).

Consider `CN1CCN(Cc2ccc(NC(=O)c3[nH]ncc3Nc3ccnc4ccsc34)cc2)CC1`, for which the growth was 26.5%.

Take `CN1/C(=C\C=C\C2=[N+](C)c3ccccc3C2(C)C)C(C)(C)c2ccccc21`: the growth is 6.42% (active). On to `CS(=O)(=O)c1ccc(-c2cnc3ccc(-c4cccc(S(C)(=O)=O)c4)nn23)cc1`, for which the growth was 46.9%. As to `COc1ccc(C/C(C)=C(\c2ccc(OCCN3CCCCCC3)cc2)c2ccc(OC(=O)C3CCCCC3)cc2)cc1`, the growth is 9.51% (active).

The test system of the next assay is MALME-3M melanoma. The description is as above. The following applies: 10 µM unless noted.
Take `CNC(=O)c1cc(Oc2ccc3nc(NC(=O)Nc4ccc(CN5CCOCC5)c(C(F)(F)F)c4)sc3c2)ccn1`: the growth is 8.17% (active). For the molecule `Cc1cc(N/N=C/c2nc(-c3ccc(Cl)cc3)oc2C)c2cc(Br)ccc2n1`, the growth was 7.27% (active). `COc1cc(-c2cc(-c3nc4ccc(Cl)cc4[nH]3)[nH]n2)cc(OC)c1OC`: the growth is 50.4%.

As to `COc1ccc(-c2cc(-c3cccnc3)nc3sc4c(=O)n(-c5ccc(C)cc5)cnc4c23)cc1OC`, the growth was 102%.

With `CN(C)c1ccc(/C=C\C2=[N+](C)c3ccccc3C2(C)C)cc1`, the growth is 20.8%. Consider `COc1ccc(-c2cc(-c3cccnc3)nc3sc4c(=O)n(-c5ccc(C)cc5)nnc4c23)cc1OC`, for which the growth was 96%. For the molecule `COc1ccc(C/C(C)=C(\c2ccc(Cl)cc2)c2ccc(OCCN3CCCCCC3)cc2)cc1`, the growth is 104%. As for `O=C1C=CC(=O)N1c1ccc(Cc2ccc(N3C(=O)C=CC3=O)cc2)cc1`, the growth was 88.2%. For the molecule `CN1CCN(Cc2ccc(NC(=O)c3[nH]ncc3Nc3ncnc4[nH]ccc34)cc2)CC1`, the growth was -23.3% (active). With `O=C(Nc1ccc(Oc2ccc(F)cc2)c(Cl)c1)c1cccnc1`, the growth was 103%. With `OC(c1cccc(C(F)(F)F)c1)c1cnccc1NC1CCCCCC1` (configuration not stated), the growth is -77.7% (active). For the molecule `NS(=O)(=O)c1ccc(Nc2nc3n[nH]c(Nc4ccccc4)c3c(=O)[nH]2)cc1`, the growth is 103%.

Regarding `O=C1/C(=C/c2ccccc2)CN(CCC(=O)N2C/C(=C\c3ccccc3)C(=O)/C(=C/c3ccccc3)C2)C/C1=C\c1ccccc1`, the growth is 101%. On to `CN1CCN(Cc2ccc(NC(=O)c3[nH]ncc3Nc3ncnc4c3CCC4)cc2)CC1`, for which the growth was 4.81% (active). Still for that read-out and setting: in the case of `O=C1C(=O)N(CCCCn2cc(CO)nn2)c2ccccc21` it was 97.7%. In the case of `Cc1cc(Nc2nc(N3CCN(C)CC3)nc3ccccc23)n[nH]1`, the growth was 69%. Consider `CC(=O)C1=C(O)C=C2Oc3c(C(=O)/C=C/c4cc(Cl)cc(Cl)c4)c(O)c(C)c(O)c3[C@]2(C)C1=O`, for which the growth was -62.4% (active). In the case of `O=C(Nc1ccc(CN2CCOCC2)cc1)c1[nH]ncc1Nc1ncnc2sccc12`, the growth was 8.16% (active). On to `COc1cc(-c2c3sc(=O)[nH]c3nc3c2c(=O)[nH]n3C(C)C)cc2c1OCO2`, for which the growth was 121%. Regarding `O=C1/C(=C/c2ccc(Cl)c(Cl)c2)CN(C(=O)CCN2CCC(=NO)CC2)C/C1=C\c1ccc(Cl)c(Cl)c1`, the growth was -81.7% (active).

With `CCN(CC)CCCC(C)Nc1ccnc2c(OC)cccc12` (configuration not stated), the growth was 142%. On the same count and under the same terms, in the case of `COc1ccc(-c2cn3c(-c4ccc(OC)cc4)cnc3c(Oc3ccc4c(C)cc(=O)oc4c3)n2)cc1` it was 26.7%; in that of `CN1CCN(Cc2ccc(NC(=O)c3[nH]ncc3Nc3ncnc4sccc34)cc2)CC1`, 16.7%; in that of `O=C([C@@H](COCc1ccccc1)N1C(=O)[C@@H](N2C(=O)OC[C@@H]2c2ccccc2)[C@H]1/C=C/c1ccccc1)N1CCC(CCN2CCCCC2)CC1`, -22.3% (active). For the molecule `OCCNCCNc1c2ccccc2nc2ccccc12`, the growth is 42.1%. For the molecule `CC[C@H](Nc1ncnc(N)c1C(N)=O)c1nc2cccc(NCc3ccc(C(=O)NO)cc3)c2c(=O)n1-c1ccccc1`, the growth was 67.2%.

`CCCCCCCCCc1cc(CN2CCCCC2)c(O)c(CN2CCCCC2)c1`: the growth was 75.1%. With `CN1CCN(Cc2ccc(NC(=O)c3cncc(C#Cc4cnc(N)c5cccnc45)c3)cc2C(F)(F)F)CC1`, the growth was -56.8% (active). Consider `C=C1CC2(OC1=O)C(=O)N(CCCCCCCCCCCCN1C(=O)C3(CC(=C)C(=O)O3)c3ccccc31)c1ccccc12` (configuration not stated), for which the growth is 75.5%. On the same count and under the same terms, in the case of `Cn1c2ccccc2c2c3c(c4c5ccccc5[nH]c4c21)C(=O)N(N)C3=O` it was 69.2%; in that of `Cn1c2ccccc2c2c3c(c4c5ccccc5n(CCCCCC#N)c4c21)C(=O)N(O)C3=O`, 28.6%. Regarding `COC(/C=C/c1ccc([N+](=O)[O-])cc1)OC`, the growth is 109%.

With `O=C(CNC1C2CC3CC(C2)CC1C3)Sc1nnc2sc3ccccc3n12` (configuration not stated), the growth is 95.2%. Still for that read-out and setting: in the case of `C=CC[N+]1(CC)CCN=C1CCCCCCCCCCCCCCCCC` (configuration not stated) it was -46.4% (active); in that of `CN1CCN(Cc2ccc(NC(=O)c3[nH]ncc3Nc3ccnc4ccsc34)cc2)CC1`, 60.6%; in that of `CN1/C(=C\C=C\C2=[N+](C)c3ccccc3C2(C)C)C(C)(C)c2ccccc21`, -9.73% (active). Still for that read-out and setting: in the case of `CS(=O)(=O)c1ccc(-c2cnc3ccc(-c4cccc(S(C)(=O)=O)c4)nn23)cc1` it was 35.3%; in that of `COc1ccc(C/C(C)=C(\c2ccc(OCCN3CCCCCC3)cc2)c2ccc(OC(=O)C3CCCCC3)cc2)cc1`, 66%.
